Results from PMC4336329 (PLoS ONE, 2015).
About 14,000 (4.5%) of roughly 310,000 compounds showed an effect of 50% or more. The effect is printed as a negative number. The sample holds strong results, similar compounds and a random draw of the others, so the mix is not that of the screen.

molecular target: human ether-à-go-go-related gene (hERG) potassium channel (human, UniProt Q12809); assay: primary screen, population patch clamp on CHO cells stably expressing hERG; higher = less effect of the substance
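Further: peak tail current of the secondary pulse compared with the same well before compound.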

human ether-à-go-go-related gene (hERG) potassium channel, sequence (Q12809 whole entry, looked up): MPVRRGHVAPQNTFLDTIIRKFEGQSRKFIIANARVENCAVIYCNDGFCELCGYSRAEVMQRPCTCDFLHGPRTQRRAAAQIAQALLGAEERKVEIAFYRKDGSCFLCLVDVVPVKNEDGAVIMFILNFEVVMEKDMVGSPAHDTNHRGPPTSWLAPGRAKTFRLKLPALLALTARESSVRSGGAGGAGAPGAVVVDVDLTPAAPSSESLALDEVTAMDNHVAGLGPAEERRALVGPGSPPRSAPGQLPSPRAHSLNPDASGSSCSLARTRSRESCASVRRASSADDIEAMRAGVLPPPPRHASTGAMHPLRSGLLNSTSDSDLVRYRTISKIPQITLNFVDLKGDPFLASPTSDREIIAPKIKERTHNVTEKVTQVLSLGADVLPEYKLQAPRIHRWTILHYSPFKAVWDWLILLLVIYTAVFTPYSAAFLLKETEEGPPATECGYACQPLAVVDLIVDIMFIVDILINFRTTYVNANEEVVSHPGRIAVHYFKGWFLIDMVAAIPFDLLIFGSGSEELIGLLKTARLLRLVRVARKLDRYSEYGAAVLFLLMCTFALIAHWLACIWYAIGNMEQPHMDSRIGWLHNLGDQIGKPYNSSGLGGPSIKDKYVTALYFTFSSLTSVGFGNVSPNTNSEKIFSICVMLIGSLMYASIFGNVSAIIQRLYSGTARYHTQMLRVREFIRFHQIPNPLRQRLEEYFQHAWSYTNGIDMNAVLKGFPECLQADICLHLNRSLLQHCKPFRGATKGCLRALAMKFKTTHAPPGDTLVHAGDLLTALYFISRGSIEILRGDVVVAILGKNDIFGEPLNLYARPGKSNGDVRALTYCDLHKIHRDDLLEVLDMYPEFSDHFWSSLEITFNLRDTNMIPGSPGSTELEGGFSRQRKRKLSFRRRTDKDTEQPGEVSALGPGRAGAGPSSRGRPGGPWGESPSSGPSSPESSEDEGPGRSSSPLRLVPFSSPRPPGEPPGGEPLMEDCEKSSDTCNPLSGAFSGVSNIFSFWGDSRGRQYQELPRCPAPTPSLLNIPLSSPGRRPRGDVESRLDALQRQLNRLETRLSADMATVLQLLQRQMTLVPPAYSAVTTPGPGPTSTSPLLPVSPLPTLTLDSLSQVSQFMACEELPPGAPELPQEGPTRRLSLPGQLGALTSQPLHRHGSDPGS

Row | Compound | hERG current change (%, negative = inhibition) at 10uM [%]
1 | COc1cccc(NC(=O)CN2CCN(CC(=O)Nc3ccc(F)cc3)CC2)c1 | -80.3
2 | CCN(CC)S(=O)(=O)c1ccc(C)c(NC(=O)CNCCN(C(C)C)C(C)C)c1.O=C(O)C(=O)O | -75.5
3 | C/C=C(\C)C(=O)NNC(=O)c1sc(-c2ccccc2)nc1C | 16
4 | COC(=O)c1ccc(OCC(O)CN(CC(C)C)CC(C)C)cc1 (stereo not shown) | -4.37
5 | CC(C)CNC(=O)C1CCCN(S(=O)(=O)c2ccc(-n3cnnn3)cc2)C1 (stereo not shown) | -0.697
6 | COc1cccc(C(=O)C2CCCN(Cc3cccc(-n4nc(C)cc4C)c3)C2)c1 (stereo not shown) | -59.4
7 | COc1ccc(OC)c(N=Cc2c(O)c3ccccc3oc2=O)c1 | 12.9
8 | O=C(/C=C/c1cccs1)c1ccc(Br)cc1 | 7.19
9 | CC(C)(C)C(=O)Nc1ccc(F)cc1[N+](=O)[O-] | 5.56
10 | COc1cc(C(=O)NCCOc2ccc(F)cc2)c(Br)c(OC)c1OC | 3.42
11 | O=C(CSc1nc(-c2ccc(F)cc2)cs1)N1CCc2ccccc21 | -1.23
12 | Br.C1=C(c2cccc3ccccc23)N2CCN=C2S1 | -34.5
13 | CS(=O)(=O)Nc1cccc(C(=O)CC2(O)C(=O)Nc3ccccc32)c1 (stereo not shown) | 8.15
14 | O=C(CSc1nnc2scc(-c3ccc(Cl)cc3)n12)NCc1ccco1 | -15.9
15 | O=C(CSCc1ccc(Br)cc1)N1CCOCC1 | 3.5
16 | Cc1ccc(C)c(CSc2ncccc2C(=O)O)c1 | 6.29
17 | CC(C)[C@H](NC(=O)c1ccccc1)C(=O)Nc1cccc(S(=O)(=O)N2CCOCC2)c1 | -2.22
18 | Cc1ccc(S(=O)(=O)N2CCN(C(=O)CN3C(=O)NC4(CCCCC4)C3=O)CC2)c(C)c1 | 1.52
19 | CCOC(=O)CNC(=S)N(Cc1ccccc1)Cc1cccs1 | -17.3
20 | c1ccc(-c2nnc(C(c3ccccc3)c3ccccc3)o2)cc1 | 6.86
21 | CCOC(=O)C1(Cc2cccc(F)c2)CCN(CCCn2cccn2)CC1 | -74.6
22 | Cc1cccc(C)c1OCC(O)Cn1c2ccccc2c2ccccc21 (stereo not shown) | 6.83
23 | CCOC(=O)C1(Cc2ccccc2)CCN(Cc2nccn2CC)CC1 | -20

Row | Compound | hERG current change (%, negative = inhibition) at 10uM [%]
24 | CCCCN1C(=O)c2ccc(C(=O)Nc3ccccc3N3CCOCC3)cc2C1=O | 7.18
25 | CC(C)NC(=S)N/N=C1\CCCCc2ccccc21 | -21.1
26 | O=C(/C=C/c1ccco1)Nc1ccc2nc3n(c(=O)c2c1)CCCC3 | -8.17
27 | CN1CCC(CO)(Cc2ccccc2)CC1 | 16.2
28 | O=C1C2CCCN2C(c2ccc(Cl)cc2)N1c1ccccn1 (stereo not shown) | -3.03
29 | c1ccc(C2c3[nH]c4ccccc4c3CCN2Cc2cccn2-c2ccccn2)nc1 (stereo not shown) | -70.5
30 | COc1cc(S(=O)(=O)NCC2CCCO2)c(OC)cc1Cl (stereo not shown) | 10.6
31 | COc1ccc(C2=NS(=O)(=O)N(C)C(C(=O)NCc3cccs3)=C2)cc1OC | -53.9
32 | Cc1cnc(NC(=O)CC2CCCC2)s1 | 21.5
33 | Br.O=S(=O)(c1ccc(-c2csc(Nc3ccc(Br)cc3)n2)cc1)N1CCCC1 | 10.2
34 | CCn1c(SCC#N)nc2c(c1=O)C1(CCCC1)Cc1ccccc1-2 | 2.38
35 | COc1ccc(CNC(=O)C2(CC3CC(c4ccccc4)=NO3)CCN(C(=O)Cc3ccc(F)cc3)CC2)cc1 (stereo not shown) | 18.1
36 | O=C(Cn1ncc2c1-c1ccccc1OC2)N1CCN(Cc2ccc3c(c2)OCO3)CC1 | -61.3
37 | O=C(Cc1ccccc1)NNC(=S)NC(=O)c1cccnc1 | 14.7
38 | CCN(CC)CCNC(=O)c1ccc(NC(=O)c2ccc(Cl)c(S(=O)(=O)N3CCCCCC3)c2)cc1.Cl | -24
39 | COC(=O)CCCc1nc2ccccc2s1 | 8.7
40 | O=C(c1ccc(N2CCCC2)c([N+](=O)[O-])c1)N1CCN(c2ccccn2)CC1 | -21.8
41 | COc1ccccc1CNC(=O)C1(NC(=O)Nc2ccc(C)cc2)CCCCC1 | 30.7
42 | COc1ccc(OCc2cc(C(=O)NCc3nc(C)cs3)no2)c(Cl)c1 | -17.2
43 | CCc1cccc2c(C(=O)COC(=O)c3ccccc3)c[nH]c12 | 11.7
44 | Cc1cccc(-c2ncc(CN3CCN(CCC(C)C)C(CCO)C3)cn2)c1 (stereo not shown) | -45
45 | Clc1ccc(CSc2ccc(-c3cccnc3)nn2)cc1 | -48.6
46 | COc1ccccc1-c1nnc(NC(=O)C(C)Sc2nncn2C)s1 (stereo not shown) | -1.37

Row | Compound | hERG current change (%, negative = inhibition) at 10uM [%]
47 | CC1CCN(CCCNC(=O)COc2cc(=O)n(C)c3ccccc23)CC1 | 8.58
48 | CCN1/C(=C\C=C\C2=[N+](CC)c3ccccc3C2(C)C)C(C)(C)c2ccccc21.[O-][Cl+3]([O-])([O-])[O-] | -96.7
49 | O=c1c(C(c2ccc(Cl)cc2)c2c(O)nc3n(c2=O)CCCS3)c(O)nc2n1CCCS2 | 21.3
50 | Cc1ccccc1CCNCc1cc2cccc(C)c2[nH]c1=O | -52.2
51 | O=S(=O)([O-])CCC[N+]1(CC#Cc2ccccc2)CCCCC1 | 33.8
52 | CCOC(=O)c1sc(=S)n(-c2ccccc2Cl)c1C | -13.8
53 | O=C(Nc1ccccn1)Nc1ccccc1Cl | 23.2
54 | COc1ccc(NC(=O)CN(C)C(=O)C(C)Sc2ccccc2)cc1 (stereo not shown) | 5.43
55 | Cc1nc2sccn2c(=O)c1S(=O)(=O)N1CCN(c2cccc(Cl)c2)CC1 | -0.478
56 | COc1cc2c(cc1OC)CN(CC(=O)NC(=O)NC1CCCCC1)CC2 | 3.28
57 | CCOC(=O)CNC(=O)CSc1nnc(-c2ccco2)n1Cc1ccco1 | 10.4
58 | O=C1NC(Cc2ccccc2)c2nc3ccccc3c(=O)n2-c2cc(Cl)ccc21 (stereo not shown) | 11.4
59 | CCOC(=O)C(Cc1ccc(OC)c([N+](=O)[O-])c1)NC(=O)CCC(=O)Nc1ccc(OC)cc1 (stereo not shown) | 1.35
60 | Cc1ccc(C2=NS(=O)(=O)N(C)C(C(=O)NCc3ccc(F)cc3)=C2)cc1 | -28.4
61 | CCN(CCCNC(=O)CC1Oc2ccc(C)cc2NC1=O)Cc1ccccc1 (stereo not shown) | -61.5
62 | O=C(Nc1nc2ccc(Cl)cc2s1)C1CC1 | 28.7
63 | O=C(CCC(=O)c1ccccc1)NCc1cccc(C(F)(F)F)c1 | 4.89
64 | Cc1cccc2cc(CN(Cc3cccnc3)C(=O)c3cccs3)c3nnnn3c12 | 26.1
65 | CS(=O)(=O)N1CCN(C(=O)Cc2ccc(Br)cc2)CC1 | -1.44
66 | COc1cccc(NC(=O)NC2CCN(Cc3nnnn3Cc3ccc(F)cc3)CC2)c1 | -53.2
67 | CC(C)Oc1ccc(CNC(=O)CC(c2ccccc2)c2cc(Cl)ccc2O)cc1 (stereo not shown) | 11.8
68 | CCOC(=O)N1CCC(NC(=O)C2CCCN(Cc3nc(-c4cccc(Cl)c4)oc3C)C2)CC1 (stereo not shown) | -72.2
69 | CN(C)S(=O)(=O)c1ccc(N2CCCC2)c(C(=O)NNC(=O)COc2ccccc2F)c1 | -61.4

Row | Compound | hERG current change (%, negative = inhibition) at 10uM [%]
70 | COc1ccccc1S(=O)(=O)Cc1ccc(C(=O)NCc2ccco2)o1 | -33.5
71 | CCCc1cc(C(=O)Nc2ccc(C(=O)OC)cc2)cs1 | 5.28
72 | CCn1c(SC/C=C/c2ccccc2)nnc1-c1cnccn1 | -14.7
73 | CC1CCN(CCCCOc2cccc(C(C)C)c2)CC1.O=C(O)C(=O)O | -71.7
74 | Cc1sc2nc(SCC(=O)NCc3ccco3)n(Cc3ccccc3)c(=O)c2c1C | -3.84
75 | CC(=O)c1ccc(Nc2c3c(c(C#N)c4nc5ccccc5n24)CCC3)cc1 | -73.2
76 | CCc1cc2c(SCC(=O)NC3CCS(=O)(=O)C3)ncnc2s1 (stereo not shown) | -1.87
77 | CC(=O)C1=C(O)C(=O)N(c2ccc(Br)cn2)C1c1ccccc1F (stereo not shown) | 10.6
78 | Fc1ccc(N2CCN(Cc3ccc4c(c3)OCO4)CC2)cc1 | -51.3
79 | Cc1ccc(S(=O)(=O)N2[C@@H](c3ccccc3)C(C(=O)O)=CC[C@H]2c2ccc(Cl)cc2)cc1 | 18.6
80 | CC(=O)C1C(c2cccc(F)c2)c2c(n[nH]c2C)CC1(C)O (stereo not shown) | 15.7
81 | O=C(c1ccc2c(c1)OCO2)C1CCCN(C(=O)Nc2ccc(F)cc2F)C1 (stereo not shown) | -30
82 | CCOc1ccccc1N1CCN(Cc2ccco2)CC1 | -14.9
83 | Cn1cnc2cc(NCc3ccc(Cl)cc3)ccc21 | -18.3
84 | COc1ccc(Nc2ncnc3ccc([N+](=O)[O-])cc23)c(OC)c1 | -0.867
85 | COc1ccc(N2C(=O)CC(N3CCN(c4nc5ccccc5s4)CC3)C2=O)cc1 (stereo not shown) | -30.9
86 | CCCn1nc2cc(C(=O)NC3CCCc4ccccc43)ccc2c1OCC (stereo not shown) | -8.93
87 | C=CCn1c(SCc2c(C(=O)OC)sc(N)c2C(=O)OC)nnc1-c1ccc(Br)cc1 | -65.4
88 | COC(=O)C1=C(c2ccc(F)cc2F)C[C@@H]2CC[C@H]1N2C(=O)NCc1ccc(F)cc1 | -46.4
89 | CCN1CCN(c2ccc([N+](=O)[O-])cc2C=C2C(=O)NC(=O)NC2=O)CC1 | -66.3
90 | CCOC(=O)N1CCC(N2CCCC(C(=O)c3cccc(OC(C)C)c3)C2)CC1 (stereo not shown) | -76.8
91 | CC1CC1C(=O)OCC(=O)NC(=O)c1ccccc1 (stereo not shown) | 6.93
